Experimental data published in PubChem BioAssay.
Activity calls are given as the source filed them.

What was measured:
[1] = tested on: PRMT1 (protein arginine N-methyltransferase 1); experiment: PRMT1 binders on small-molecule microarrays, primary screen, biochemical, small-molecule microarray, 635 nm fluorescence (AID 1088); settings: small-molecule microarray binding, higher = more signal;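 further: binding of Prmt1 protein to compounds spotted on small-molecule microarray slides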
[2] = yeast growth modulation, basal conditions, primary screen, YJM789 clinical isolate, OD600, 24 h (AID 1089);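 further: growth of clinical yeast isolate S. cerevisiae YJM 789 seeded 1000 cells per well; test concentration not given here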; settings: S. cerevisiae YJM789 growth, higher = more signal, called active from +8 up or from −8 down
[3] = fission yeast growth modulation, primary screen, strain 972, OD600, 24 h, no modulator (AID 1090);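 further: basal condition with compound alone and no growth modifier present; test concentration not given here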; settings: S. pombe 972 growth, higher = more signal, called active from +8 up or from −8 down
[4] = S. cerevisiae growth modulation with rapamycin, primary screen, strain BY4716, OD600, 96 h (AID 1091); settings: higher = more signal, called active from +8 up or from −8 down; further: test concentration not given here
[5] = molecular target: Torsin-1A-interacting protein 2 (Homo sapiens) (UniProt Q8NFQ8); experiment: LULL1 binders on small-molecule microarray, primary screen, cell lysate, human LULL1 lysate, 635/667 nm fluorescence (AID 1092); settings: hLULL1 lysate binding, 635 nm fluorescence, higher = more signal;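 further: probe is lysate of COS7 cells overexpressing human LULL1; score merges per-feature 667 nm fluorescence with signal-to-noise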
Chain of Torsin-1A-interacting protein 2 (Homo sapiens) (Q8NFQ8 whole entry, looked up): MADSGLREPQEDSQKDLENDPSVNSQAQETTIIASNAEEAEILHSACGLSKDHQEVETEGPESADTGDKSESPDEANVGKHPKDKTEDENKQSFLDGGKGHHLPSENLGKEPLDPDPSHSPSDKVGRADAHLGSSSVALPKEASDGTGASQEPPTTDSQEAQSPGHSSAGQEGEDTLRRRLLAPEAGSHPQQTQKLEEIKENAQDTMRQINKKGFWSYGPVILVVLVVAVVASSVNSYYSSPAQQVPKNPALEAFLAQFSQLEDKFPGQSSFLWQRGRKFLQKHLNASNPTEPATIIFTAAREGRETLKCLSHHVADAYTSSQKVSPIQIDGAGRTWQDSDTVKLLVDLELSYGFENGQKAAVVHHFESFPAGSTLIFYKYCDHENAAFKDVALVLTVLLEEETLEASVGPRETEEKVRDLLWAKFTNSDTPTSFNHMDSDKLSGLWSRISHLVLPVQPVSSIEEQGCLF

[6] = E. coli growth modulation, two-sided OD650, primary screen, E. coli filamentation project, strain DRC41, 24 h (AID 1093); settings: OD650, 24 h, higher = more signal, called active from +8 up or from −8 down;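 further: MC1000 strain lacking acrAB efflux and sulA so SOS filamentation is blocked; test concentration not given here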
[7] = small-molecule microarray binders of probe aLefty2, primary screen, biochemical, biotinylated probe, 635/667 nm fluorescence (AID 1094); settings: higher = more signal;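 further: score merges spot fluorescence near 667 nm with spot signal-to-noise ratio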
[8] = tested on: Noggin (protein binding on small-molecule microarray); experiment: Noggin binders on small-molecule microarray, primary screen, biochemical, 635/667 nm fluorescence (AID 1095); settings: 635 nm fluorescence, higher = more signal;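 further: score merges 667 nm feature fluorescence with signal to noise over triplicate slides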
[9] = molecular target: Neurogenic locus notch homolog protein 3 (Homo sapiens) (UniProt Q9UM47); experiment: NOTCH3 binders on small-molecule microarray, primary screen, biochemical, 635/667 nm fluorescence (AID 1096); settings: NOTCH3 binding, 635 nm fluorescence, higher = more signal
Chain of Neurogenic locus notch homolog protein 3 (Homo sapiens) (Q9UM47 whole entry, looked up): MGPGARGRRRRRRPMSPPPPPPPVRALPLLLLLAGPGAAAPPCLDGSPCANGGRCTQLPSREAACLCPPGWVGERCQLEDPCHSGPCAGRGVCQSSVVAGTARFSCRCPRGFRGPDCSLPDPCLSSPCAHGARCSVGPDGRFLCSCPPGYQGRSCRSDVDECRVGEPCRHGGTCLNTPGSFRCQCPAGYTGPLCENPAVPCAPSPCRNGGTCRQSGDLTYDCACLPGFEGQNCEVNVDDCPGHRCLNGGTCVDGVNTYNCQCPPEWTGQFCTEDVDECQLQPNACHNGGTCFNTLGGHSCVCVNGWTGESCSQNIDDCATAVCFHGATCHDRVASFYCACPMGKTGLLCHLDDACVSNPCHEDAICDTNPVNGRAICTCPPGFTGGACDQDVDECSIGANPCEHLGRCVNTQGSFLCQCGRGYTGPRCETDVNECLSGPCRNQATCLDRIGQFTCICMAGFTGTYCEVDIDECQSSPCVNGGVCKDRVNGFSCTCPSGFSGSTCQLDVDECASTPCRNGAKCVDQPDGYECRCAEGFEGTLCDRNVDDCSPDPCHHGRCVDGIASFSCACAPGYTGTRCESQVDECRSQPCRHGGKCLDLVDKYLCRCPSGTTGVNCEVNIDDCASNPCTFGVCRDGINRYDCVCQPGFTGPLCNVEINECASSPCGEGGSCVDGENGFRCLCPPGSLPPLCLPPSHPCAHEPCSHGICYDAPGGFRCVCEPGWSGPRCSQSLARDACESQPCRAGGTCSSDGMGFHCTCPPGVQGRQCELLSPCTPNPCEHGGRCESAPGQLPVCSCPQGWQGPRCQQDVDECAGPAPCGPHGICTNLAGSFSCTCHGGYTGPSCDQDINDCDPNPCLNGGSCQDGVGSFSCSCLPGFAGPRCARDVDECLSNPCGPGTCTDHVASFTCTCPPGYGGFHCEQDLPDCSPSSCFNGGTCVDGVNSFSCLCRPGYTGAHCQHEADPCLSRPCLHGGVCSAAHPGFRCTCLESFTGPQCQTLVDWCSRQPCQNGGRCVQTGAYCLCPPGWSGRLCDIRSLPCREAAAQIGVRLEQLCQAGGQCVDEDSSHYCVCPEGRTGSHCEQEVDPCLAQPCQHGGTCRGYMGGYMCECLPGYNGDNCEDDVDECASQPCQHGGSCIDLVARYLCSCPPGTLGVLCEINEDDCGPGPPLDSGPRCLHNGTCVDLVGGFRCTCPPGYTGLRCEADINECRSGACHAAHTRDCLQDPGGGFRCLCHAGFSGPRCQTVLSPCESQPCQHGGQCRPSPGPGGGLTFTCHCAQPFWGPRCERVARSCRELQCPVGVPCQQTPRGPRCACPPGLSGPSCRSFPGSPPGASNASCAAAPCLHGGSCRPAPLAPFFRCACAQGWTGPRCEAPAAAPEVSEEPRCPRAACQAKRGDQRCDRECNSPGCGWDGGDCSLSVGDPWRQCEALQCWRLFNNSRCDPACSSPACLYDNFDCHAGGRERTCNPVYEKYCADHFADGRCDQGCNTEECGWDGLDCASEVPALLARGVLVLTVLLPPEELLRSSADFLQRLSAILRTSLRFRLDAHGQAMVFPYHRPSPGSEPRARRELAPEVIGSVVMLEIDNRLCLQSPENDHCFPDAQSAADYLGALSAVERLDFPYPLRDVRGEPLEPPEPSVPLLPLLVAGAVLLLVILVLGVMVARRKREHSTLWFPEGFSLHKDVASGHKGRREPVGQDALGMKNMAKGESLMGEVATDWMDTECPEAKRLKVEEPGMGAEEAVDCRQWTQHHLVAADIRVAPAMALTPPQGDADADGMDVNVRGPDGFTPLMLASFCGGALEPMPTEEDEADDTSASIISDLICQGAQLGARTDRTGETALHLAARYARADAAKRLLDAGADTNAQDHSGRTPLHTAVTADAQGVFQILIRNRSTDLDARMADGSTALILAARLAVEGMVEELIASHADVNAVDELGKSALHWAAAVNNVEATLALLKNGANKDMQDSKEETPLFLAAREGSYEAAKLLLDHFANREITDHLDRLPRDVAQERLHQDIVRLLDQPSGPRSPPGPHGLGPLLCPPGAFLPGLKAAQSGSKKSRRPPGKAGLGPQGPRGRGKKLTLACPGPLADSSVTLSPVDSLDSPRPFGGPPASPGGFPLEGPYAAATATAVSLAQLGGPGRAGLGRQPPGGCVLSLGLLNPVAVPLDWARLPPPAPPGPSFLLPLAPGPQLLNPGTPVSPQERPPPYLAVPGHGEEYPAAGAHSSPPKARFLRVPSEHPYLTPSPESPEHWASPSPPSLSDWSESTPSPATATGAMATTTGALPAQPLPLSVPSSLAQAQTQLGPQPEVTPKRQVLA

[10] = small-molecule microarray binders of probe aEGFR, primary screen, biochemical, biotinylated probe, 635/667 nm fluorescence (AID 1097); settings: higher = more signal;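 further: probe is a biotinylated anti-EGFR antibody binding compounds printed on slides; score combines fluorescence near 667 nm and signal to noise of each spot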

COCCOC(=O)N1C(=O)[C@@]2(c3ccccc31)[C@H](c1ccc(OCCO)cc1)N1[C@H](c3ccccc3)[C@H](c3ccccc3)OC(=O)[C@H]1[C@@H]2C(=O)NC[C@H](O)c1ccccc1
composite z-score [1]: 1.53 | z-score [2]: 2.2 (inactive) | z-score [3]: 0.892 (inactive) | z-score [4]: 6.77 (inactive) | composite z-score [5]: 3.09 | z-score [6]: -0.0625 (inactive) | composite z-score [7]: 0.187 | composite z-score [8]: 1.19 | composite z-score [9]: 1.04 | composite z-score [10]: -0.0759

CC1C=C(CCCO)C=C(C(=O)OCCS(C)(=O)=O)C(C(=O)OCCS(C)(=O)=O)=CN1Cc1cccc(OC(F)(F)F)c1 (stereo not given)
composite z-score [1]: 0.482 | z-score [2]: -1.27 (inactive) | z-score [3]: -2.49 (inactive) | z-score [4]: -0.0014 (inactive) | composite z-score [5]: 3.11 | z-score [6]: -0.436 (inactive) | composite z-score [7]: 0.0057 | composite z-score [8]: 0.0266 | composite z-score [9]: 0.379 | composite z-score [10]: -0.0418

COCCOC(=O)N1C(=O)[C@@]2(c3cc(C#Cc4ccc(OC)cc4)ccc31)[C@H](C(=O)N1CCc3cc(OC)c(OC)cc3C1)[C@H]1C(=O)O[C@H](c3ccccc3)[C@H](c3ccccc3)N1[C@@H]2c1ccc(O)cc1
composite z-score [1]: 1.55 | z-score [2]: 1.99 (inactive) | z-score [3]: 1.71 (inactive) | z-score [4]: 2.29 (inactive) | composite z-score [5]: 2 | z-score [6]: 1.12 (inactive) | composite z-score [7]: -0.23 | composite z-score [8]: 0.614 | composite z-score [9]: 1.14 | composite z-score [10]: -0.0197

COC(=O)[C@@]1(Cc2ccc(F)cc2)[C@H]2c3cc(C(=O)N4CCCC4)n(Cc4ccccc4)c3C[C@H]2CN1C(=O)c1ccccc1
composite z-score [1]: -0.101 | z-score [2]: -0.136 (inactive) | z-score [3]: 1.31 (inactive) | z-score [4]: 1.24 (inactive) | composite z-score [5]: 3.22 | z-score [6]: 0.21 (inactive) | composite z-score [7]: 0.391 | composite z-score [8]: -0.486 | composite z-score [9]: 0.783 | composite z-score [10]: 0.0953

COCCCNC(=O)[C@@H]1c2ccccc2C(=O)N(Cc2cc(F)cc(C(F)(F)F)c2)[C@H]1c1ccc(CO)cc1
composite z-score [1]: -0.444 | z-score [2]: -0.359 (inactive) | z-score [3]: -0.555 (inactive) | z-score [4]: -0.703 (inactive) | composite z-score [5]: 0.0519 | z-score [6]: 0.526 (inactive) | composite z-score [7]: -0.016 | composite z-score [8]: -0.902 | composite z-score [9]: -1.26 | composite z-score [10]: -0.207

CCN(CC)c1ccc(N2CC=CC34O[C@@H]5/C=C\CCCOC(=O)C5[C@H]3C(=O)N(CCCCCO)[C@@H]4C2=O)cc1 (stereo not given in full)
composite z-score [1]: -0.752 | z-score [2]: -0.177 (inactive) | z-score [3]: -0.691 (inactive) | z-score [4]: -0.624 (inactive) | composite z-score [5]: 0.45 | z-score [6]: -0.838 (inactive) | composite z-score [7]: -0.231 | composite z-score [8]: -0.873 | composite z-score [9]: -0.404 | composite z-score [10]: -0.216

CN(C)CCCCNC(=O)[C@H]1C[C@H]2C(=O)N[C@@H](CCCC[N+](C)(C)C)C(=O)N2[C@H]1c1cccc(OCCO)c1
composite z-score [1]: 1.53 | z-score [2]: -0.359 (inactive) | z-score [3]: 0.276 (inactive) | z-score [4]: -0.702 (inactive) | composite z-score [5]: 2.05 | z-score [6]: 0.305 (inactive) | composite z-score [7]: -0.204 | composite z-score [8]: 1.35 | composite z-score [9]: 0.907 | composite z-score [10]: -0.0733

COc1ccccc1CN1C(=O)c2ccccc2[C@](Cc2ccccc2I)(C(=O)NCCN2CCOCC2)[C@@H]1c1ccc(CO)cc1
composite z-score [1]: 1.54 | z-score [2]: -2.4 (inactive) | z-score [3]: 0.548 (inactive) | z-score [4]: -0.168 (inactive) | composite z-score [5]: 3.27 | z-score [6]: 0.0429 (inactive) | composite z-score [7]: -0.0028 | composite z-score [8]: 1.12 | composite z-score [9]: 1.09 | composite z-score [10]: -0.0502

CC(C)C[C@@H]1NC(=O)[C@@H]2C[C@H](C(=O)NCCCC[N+](C)(C)C)[C@H](c3cccc(OCCO)c3)N2C1=O
composite z-score [1]: 1.31 | z-score [2]: 1.14 (inactive) | z-score [3]: 0.936 (inactive) | z-score [4]: -0.567 (inactive) | composite z-score [5]: 0.622 | z-score [6]: -0.329 (inactive) | composite z-score [7]: -0.0123 | composite z-score [8]: 1.84 | composite z-score [9]: 1.04 | composite z-score [10]: -0.0069

COC(=O)[C@@]1(Cc2ccccc2)[C@H]2c3cc(C(=O)N(C)C)n(Cc4ccc(O)c(OC)c4)c3C[C@H]2CN1C(=O)c1ccccc1
composite z-score [1]: 1.18 | z-score [2]: 0.473 (inactive) | z-score [3]: -0.455 (inactive) | z-score [4]: 0.836 (inactive) | composite z-score [5]: 2.74 | z-score [6]: 0.195 (inactive) | composite z-score [7]: -0.0203 | composite z-score [8]: -0.372 | composite z-score [9]: 0.895 | composite z-score [10]: 0.38

COCCOC(=O)N1C(=O)[C@@]2(c3cc(C#CCCO)ccc31)[C@H](C(=O)N1CCc3cc(OC)c(OC)cc3C1)[C@H]1C(=O)O[C@H](c3ccccc3)[C@H](c3ccccc3)N1[C@@H]2c1ccc(OCCO)cc1
composite z-score [1]: 1.55 | z-score [2]: -1.17 (inactive) | z-score [3]: -0.581 (inactive) | z-score [4]: 2.59 (inactive) | composite z-score [5]: 2.59 | z-score [6]: 1.26 (inactive) | composite z-score [7]: -0.104 | composite z-score [8]: 1.12 | composite z-score [9]: 1.07 | composite z-score [10]: -0.0859

C=CCN1C(=O)[C@@]2(O[C@@H](CCO)[C@H]([Si](C)(C)c3ccc(OC)cc3)[C@H]2C)c2cc(NC(=O)[C@H](C)O)ccc21
composite z-score [1]: 1.54 | z-score [2]: 0.988 (inactive) | z-score [3]: -1.64 (inactive) | z-score [4]: -0.0361 (inactive) | composite z-score [5]: 3.15 | z-score [6]: 0.571 (inactive) | composite z-score [7]: -0.0622 | composite z-score [8]: 0.959 | composite z-score [9]: 0.759 | composite z-score [10]: -0.0485

COc1ccc([Si](C)(C)[C@H]2[C@H](CC(=O)N3CCC[C@H]3CO)O[C@@]3(C(=O)N(Cc4ccc(N5C(=O)c6cccc7cccc5c67)cc4)c4ccccc43)[C@@H]2C)cc1
composite z-score [1]: 1.54 | z-score [2]: -0.631 (inactive) | z-score [3]: 0.363 (inactive) | z-score [4]: -0.403 (inactive) | composite z-score [5]: 2.5 | z-score [6]: 0.965 (inactive) | composite z-score [7]: -0.057 | composite z-score [8]: 1.11 | composite z-score [9]: 1.13 | composite z-score [10]: 0.0333

COC(=O)C(CC#Cc1ccc2c(c1)[C@]1(C(=O)N2)[C@H](c2ccc(O)cc2)N2[C@H](c3ccccc3)[C@H](c3ccccc3)OC(=O)[C@H]2[C@@H]1C(=O)O)C(=O)OC
composite z-score [1]: 0.439 | z-score [2]: 1.22 (inactive) | z-score [3]: -0.489 (inactive) | z-score [4]: -0.922 (inactive) | composite z-score [5]: 2.96 | z-score [6]: -1.28 (inactive) | composite z-score [7]: -0.166 | composite z-score [8]: 0.307 | composite z-score [9]: 0.64 | composite z-score [10]: -0.0152
